Assay outcomes (PubChem)
In the library only some 14% were active in any assay of this set; here they are far more common.
Pf growth 48h: Primary qHTS for delayed death inhibitors of the malarial parasite plastid, 48 hour incubation | P. falciparum luciferase growth in erythrocytes, 48 h | Potency, µM (highest dose often 28.7 µM), inactives show at the highest dose activity change, negative = inhibition, most hits filed as inhibitors | 310,000 tested, 5.9% active | AID 504832, 2011; also: potency is read from the fitted curve at half-maximal effect
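In quantitative HTS format, infected erythrocytes bearing luciferase-reporter parasites were treated for a single generation at 37 C. Luminescence after adding detection reagent served as the growth measure.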
Pf growth 96h: Primary qHTS for delayed death inhibitors of the malarial parasite plastid, 96 hour incubation; Potency, µM (top dose mostly 28.7 µM), without a hit: at the highest dose activity change, negative = inhibition, hits mostly inhibitors; 320,000 tested, 6.9% active; AID 504834, 2011; P. falciparum luciferase reporter growth, 96 h; also: potency is read from the fitted curve at half-maximal effect
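Plates of compound plus infected erythrocytes (2% hematocrit, 0.05% parasitemia final) incubate 96 hours, 37 C, 5% CO2. Detection reagent added; reduced luminescence from the parasites' luciferase reporter flags inhibition.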
FBPA Giardia inh: qHTS Assay for Inhibitors of Fructose-1,6-bisphosphate Aldolase from Giardia Lamblia | purified Giardia FBPA | Potency, µM (doses to about 59.6 µM), inactives show at the top dose activity, negative = inhibition, hits mostly inhibitors | 290,000 tested, 0.71% active; also: potency is read from the fitted curve at half-maximal effect; nearly all actives have a fitted effect of over 55% in size
Target sequence (A8B2U2 whole entry, looked up): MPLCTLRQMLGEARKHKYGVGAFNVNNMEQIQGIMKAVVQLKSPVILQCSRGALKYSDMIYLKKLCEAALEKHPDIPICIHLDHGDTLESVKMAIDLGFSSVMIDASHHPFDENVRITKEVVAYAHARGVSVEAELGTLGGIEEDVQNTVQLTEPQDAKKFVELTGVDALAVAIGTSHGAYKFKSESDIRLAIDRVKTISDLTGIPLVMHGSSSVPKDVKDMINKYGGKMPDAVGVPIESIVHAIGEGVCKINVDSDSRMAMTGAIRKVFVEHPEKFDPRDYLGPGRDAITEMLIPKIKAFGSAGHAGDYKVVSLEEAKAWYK
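Giardia FBPA (40 nM reagent) was preincubated 10 min at RT with compound (up to 57.5 uM final), then substrate plus GAPDH/TPI/NAD/arsenate coupling system with diaphorase/resazurin was added; resorufin fluorescence (525/598 nm) was read after 20 min.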
HCMV inh: qHTS Assay for inhibitors of the human cytomegalovirus (HCMV); activity change, negative = inhibition, % at 57.5 µM; 410,000 tested, 4.5% active; HFF cells, HCMV-luciferase reporter, 72 h; active compounds read low; in the data active = activity change below about -60%; inconclusive = no clear call, values can overlap the other calls; inactive = above about -39%
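After 16 h attachment at 37C, HFF cells received test compound and HCMV-luciferase (1 PFU/cell); reporter luminescence read 72 h later, data normalized against buffer-only and known inhibitor Salinomycin.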
Sm TGR inh: qHTS Assay for the Inhibitors of Schistosoma Mansoni Peroxiredoxins; AID 485364, 2010; Schistosoma mansoni thioredoxin glutathione reductase (TGR), Q962Y6; Potency, µM (series often up to 114 µM), for the others: at the highest dose activity change, negative = inhibition, usual class: inhibitors; 360,000 tested, 3% active; purified TGR, DTNB reduction, TNB absorbance 405 nm; also: potency is read from the fitted curve at half-maximal effect; nearly all actives have a fitted effect of over 60% in size
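First, TGR (20 nM dispensed) and NADPH were mixed with compound. Second, a 15 min room-temperature incubation followed. Third, further NADPH and then DTNB were added to start the reaction. Finally, TNB absorbance was monitored kinetically.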
The depositor's hits bear a star; ? = inconclusive; · = no result shown; ! = not active in a repeat; [ ] = another dose, or the depositor's remark. Unless noted, calls follow the shape of the dose curve; as a rule, active = well fitted curve in the direction sought with a large enough effect; inconclusive = small, poorly fitted or top-dose-only effect, or another doubt; inactive = no such curve, though single readings can be large; an effect the other way counts as inactive or inconclusive. % is scaled to controls: 0 for no effect and ±100 for the full control effect.

SMILES | Pf growth 48h | Pf growth 96h | FBPA Giardia inh | HCMV inh | Sm TGR inh
CCCC1(CCC)NC(=O)N(CC(=O)N2CCc3ccccc32)C1=O | · | · | · | 165 | ·
CCCn1c(=S)[nH]c2sc3c(c2c1=O)CCCC3 | 17% | -1% | · | -21 | 2%
Cc1noc(/C=C/c2ccco2)c1S(=O)(=O)N1CCC(C(=O)N2CCc3ccccc3C2)CC1 | 9.3µM* | ? | -4% | · | 11µM*
COc1cccc(CN2CCC(n3nccc3NC(=O)CCOc3ccccc3)CC2)c1 | ? | 3.3µM* | · | -25 | -3%
N#Cc1ccc(CN(Nc2ccccc2)c2ccccc2)cc1 | · | · | · | -15 | ·
CC1=NN(c2ccccc2)C(=O)/C1=C/C=C/C=C/N(C)C | 17% | -7% | -25% | -32 | -9%
CC(C(=O)c1ccccc1)C(O)c1ccccn1 (stereo not drawn) | · | · | · | -17 | ·
Cc1nc2cc(C(F)(F)F)ccc2n1C1CCN(CC(=O)NC(C)(C)C)CC1 | 9.3µM* | 1% | 5% | -82* | 1%
COc1ccc(Br)cc1Cn1nnc(C(=O)Nc2ccc(C)cc2C)c1N | · | · | · | -74* | 0%
Cc1cccc(N2CCN(C(=O)C3CCN(c4ncnc5c4nc4n5CCCCC4)CC3)CC2)c1C | -11% | ? | · | -77*! | -9%
CC(=O)Oc1ccc2ccc3ccc(C(C)=O)cc3c2c1 | · | · | · | 3 | ·
CC(=O)N1c2ccc(S(=O)(=O)NCC3CCC(C(=O)NCCC(C)C)CC3)cc2CC1C (stereo not drawn) | · | · | · | 0 | -2%
Nc1nonc1C(=O)N/N=C/c1ccc(Br)o1 | 29% | 14% | -10% | 19 | 13%
c1cc(CNC23CC4CC(CC(C4)C2)C3)ccn1 | 12% | 1.9µM* | -11% | 3 | ·
Cc1nc2c(C)cccc2c2c1CCN2c1ccccc1F | ? | ? | 8% | ? | 2%
Cc1nc2ccccc2n1CC(O)COCC1CC=CCC1 (stereo not drawn) | ? | 18% | -6% | -81* | 3%
COc1ccccc1C(c1nnnn1CS(=O)(=O)c1ccc(C)cc1)N1CCSCC1 (stereo not drawn) | 9.3µM* | 100% | 6% | -13 | 0%
Cc1c(NC(=O)COc2cccc(Br)c2)c(=O)n(-c2ccccc2)n1C | 9% | 1% | -2% | -4 | -11%
O=C(CN(Cc1ccc(F)cc1)C(=O)CCC(=O)Nc1ccccn1)NCc1ccc(F)cc1 | -5% | -14% | -10% | 12 | 2%
CC(C)CC(NC(=O)C(COC(C)(C)C)NC(=O)C(Cc1ccc(O)cc1)NC(=O)C(CO)NC(=O)C(Cc1c[nH]c2ccccc12)NC(=O)C(Cc1cnc[nH]1)NC(=O)C1CCC(=O)N1)C(=O)NC(CCCN=C(N)N)C(=O)N1CCCC1C(=O)NNC(N)=O (stereo not drawn) | 5% | -12% | 4% | · | ·
CC1CN(S(=O)(=O)c2cccc(C(=O)Nc3ccc(S(=O)(=O)NC4=NCCCCC4)cc3)c2)CC(C)O1 (stereo not drawn) | 13µM* | ? | · | -32 | 1%
COc1ccc(CN2CCN(c3ccc(F)cc3)CC2)c(OC)c1OC | -5% | 23% | -12% | 8 | 8%
O=S(=O)(NCc1ccco1)c1ccc2c(c1)Cc1ccccc1-2 | ? | 63% | -1% | -5 | 7.9µM*
O=C(Nc1ccncc1)Nc1cccc(C(F)(F)F)c1 | ? | ? | 8% | -80* | -3%
Cc1c(NC(=O)CSc2ccc3ccccc3n2)c(=O)n(-c2ccccc2)n1C | 1% | -5% | · | -32 | -1%
SMILES | Pf growth 48h | Pf growth 96h | FBPA Giardia inh | HCMV inh | Sm TGR inh
FC(F)(F)c1nnc2c(Sc3ccc(Cl)cc3)nc3ccccc3n12 | ? | 14% | 1% | -103* | -20%
CCCCOc1ncnc2c1[nH]c1ccc(C)cc12 | 203% | 337% | 4% | -12 | 7%
Cc1ccc(C)c(/C(O)=C2\C(=O)C(=O)N(CCCN3CCOCC3)C2c2cccnc2)c1 (stereo not drawn) | 15% | 1.9µM* | 2% | 12 | 28µM*
CCOc1ccccc1-c1noc(CCC(=O)NC2CCCCC2)n1 | -6% | ? | 2% | -4 | -3%
CCO[C@@H]1OC(C(=O)N2CCN(Cc3ccc4c(c3)OCO4)CC2)=C[C@H](c2ccc(C(F)(F)F)cc2)[C@H]1CCCO | 1.5µM* | 2.3µM* | -7% | -17 | 2%
Cc1ccc(S(=O)(=O)Nc2ccccc2N=Cc2ccc([N+](=O)[O-])cc2[N+](=O)[O-])cc1 | · | · | · | -38 | ·
O=C(CCC(=O)c1cccs1)NCc1cccc(C(F)(F)F)c1 | 5% | 12% | · | -27 | 1%
CCOC(=O)C(Sc1ncnc2c1sc1nc(N3CCOCC3)c3c(c12)CCCC3)c1ccccc1 (stereo not drawn) | 1.7µM* | ? | -2% | · | -8%
FC(F)(F)c1nc2ccccc2c2nc3ccccc3n12 | 19% | 2% | 0% | 9 | -9%
Oc1ccc(C[C@H]2CNC(=S)N2CC2CCCN2C[C@H](Cc2ccccc2)N2C[C@H](Cc3ccc(O)cc3)N(CC3CCCCC3)C2=S)cc1 (stereo partly drawn) | · | · | · | -85* | ·
Cc1ccccc1NS(=O)(=O)c1ccc2c(c1)CCC(=O)N2 | · | · | · | 35 | ·
CCCCN(CC)CCNc1ncnc2onc(-c3ccc(Cl)cc3)c12 | · | · | · | -18 | -5%
Fc1cccc(-c2csc(-c3ccno3)n2)c1 | 10% | 42% | -1% | -6 | 6%
CC(C)[C@@H](C)/C=C/[C@@H](C)[C@H]1CC[C@@H]2[C@]1(C)CCC1[C@]23C=C[C@]2(C[C@@H](O)CC[C@]12C)N(c1ncc(C(F)(F)F)cc1Cl)O3 (stereo partly drawn) | · | · | · | 67 | ·
CCCCCCCC/C=C\CCCCCCCC(=O)NCc1ccc(O)c(OC)c1 | ? | 17µM* | -13% | · | ·
Nc1ncnc2[nH]c(=O)[nH]c12 | · | · | 0% | · | ·
CC(=O)c1ccc(OCCCC(=O)OCC(=O)N2CCN(c3ccccc3)CC2)cc1 | · | 9.3µM* | 2% | -13 | 11%[11.4 µM]
CC(C)(C)S(=O)(=O)N1C[C@H]2CC/C=C\C/C=C\2[C@@H]1CCO | · | · | · | 0 | ·
Cc1ccc(Cl)cc1NC(=O)Cn1c(=O)cc(C)c2c(C)nn(C)c21 | · | · | · | -6 | 1%
CC(C)(C)OC(=O)N1CCC[C@H]1c1nnc(SCc2ccccc2)o1 | ? | 12µM* | -1% | -38 | 9%
Cc1ccc(NC(=O)CNC(=O)N2CC(=O)Nc3ccccc32)cc1F | 9% | 18% | -2% | ? | 2%
Cc1cc(OC(=O)Nc2ccccc2)ccc1Cl | · | · | · | -11 | ·
Cc1ccc(-c2cnc(C3CC3)o2)cc1S(=O)(=O)Nc1cccc(C#N)c1 | · | · | · | -84* | 1%
